Measurements: PubChem BioAssay (NCI)
Compounds without any hit were thinned out: in the full panel of roughly 83,000, 20% have a hit.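 Assay: single dose, 48 h. Readout: percent growth (0 = no net growth; negative = cell death). Active: <10.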 Activity calls are given as the source filed them.

What was measured:
Assay in all cases: NCI-60 one-dose screen, 48 h (100 = growth as untreated, 0 = no growth, -100 = all killed)
Settings in all cases: 10 µM unless noted
NCI-H23 lung = test system: NCI-H23 lung
NCI-H226 lung = test system: NCI-H226 lung
NCI-H322M lung = test system: NCI-H322M lung
HOP-62 NSCLC = test system: HOP-62 NSCLC
NCI-H460 lung = test system: NCI-H460 lung
HOP-92 NSCLC = test system: HOP-92 NSCLC
NCI-H522 lung = test system: NCI-H522 lung
A549/ATCC NSCLC = test system: A549/ATCC NSCLC
786-0 renal = test system: 786-0 renal
COLO 205 colon = test system: COLO 205 colon
DU-145 prostate = test system: DU-145 prostate
K-562 leukemia = test system: K-562 leukemia
MALME-3M melanoma = test system: MALME-3M melanoma
MDA-MB-231 breast = test system: MDA-MB-231 breast
RXF 393 renal = test system: RXF 393 renal
SF-268 CNS = test system: SF-268 CNS
SF-295 CNS = test system: SF-295 CNS
SF-539 CNS = test system: SF-539 CNS
UACC-257 melanoma = test system: UACC-257 melanoma
M14 melanoma = test system: M14 melanoma

Measured: growth

Nc1nc(-c2cc3c(cc2Cl)NC(=O)/C3=C/c2ccc(Cl)cc2)cs1
active: K-562 leukemia 5.83% | MDA-MB-231 breast 2.9%
inactive: NCI-H23 lung 49.1% | NCI-H226 lung 72.3% | NCI-H322M lung 59.7% | HOP-62 NSCLC 63% | NCI-H460 lung 53.1% | HOP-92 NSCLC 17.8% | NCI-H522 lung 17.3% | A549/ATCC NSCLC 64.5% | 786-0 renal 43.7% | COLO 205 colon 61.7% | DU-145 prostate 64.6% | MALME-3M melanoma 56.2% | RXF 393 renal 51.6% | SF-268 CNS 44.7% | SF-295 CNS 60.5% | SF-539 CNS 62.3% | UACC-257 melanoma 73.5% | M14 melanoma 28.7%

C=C1c2c(Cl)ccc(O)c2C(O)=C2C(=O)[C@]3(O)C(O)=C(C(N)=O)C(=O)[C@@H](N(C)C)[C@@H]3[C@@H](O)[C@H]12
active: NCI-H23 lung 8.01% | NCI-H322M lung -2.1% | HOP-62 NSCLC 9.39% | NCI-H460 lung 4.63% | HOP-92 NSCLC -37.3% | A549/ATCC NSCLC 9.74% | 786-0 renal 8.22% | K-562 leukemia 3.66% | MALME-3M melanoma -15% | SF-295 CNS -4.14% | SF-539 CNS 5.14% | UACC-257 melanoma -4.26% | M14 melanoma 9.22%
inactive: NCI-H226 lung 42.7% | NCI-H522 lung 11.6% | COLO 205 colon 22.5% | DU-145 prostate 21.9% | MDA-MB-231 breast 11% | RXF 393 renal 12.4% | SF-268 CNS 11.8%

c1ccc(-c2nc3sc(C(c4ccccc4)c4ccccc4)nn3c2-c2ccccc2)cc1
inactive: NCI-H23 lung 92.2% | NCI-H226 lung 99.6% | NCI-H322M lung 93.6% | HOP-62 NSCLC 89.9% | NCI-H460 lung 95.6% | HOP-92 NSCLC 77.9% | NCI-H522 lung 95.3% | A549/ATCC NSCLC 85.3% | 786-0 renal 94.9% | COLO 205 colon 86.8% | DU-145 prostate 99.9% | K-562 leukemia 106% | MALME-3M melanoma 86.4% | MDA-MB-231 breast 97.8% | RXF 393 renal 109% | SF-268 CNS 92.6% | SF-295 CNS 98.6% | SF-539 CNS 98% | UACC-257 melanoma 92.2% | M14 melanoma 92%

CC(NCCC(c1ccccc1)c1ccccc1)c1ccccc1 (stereo not drawn)
inactive: NCI-H23 lung 82% | NCI-H226 lung 87.6% | NCI-H322M lung 69.8% | HOP-62 NSCLC 97.8% | NCI-H460 lung 11.6% | HOP-92 NSCLC 43.3% | NCI-H522 lung 74.8% | A549/ATCC NSCLC 80.7% | 786-0 renal 73.4% | DU-145 prostate 89.1% | MALME-3M melanoma 74.1% | MDA-MB-231 breast 83.8% | SF-268 CNS 89.2% | SF-295 CNS 62.2% | SF-539 CNS 94.7% | UACC-257 melanoma 64.4% | M14 melanoma 71.8%
active: COLO 205 colon -54.9% | K-562 leukemia -44%

CC1(C)N=C(N)N=C(N)N1c1ccc(F)c(C(F)(F)F)c1
active: NCI-H522 lung -8.07% | A549/ATCC NSCLC 9.86% | 786-0 renal -4.42%
inactive: NCI-H23 lung 29.4% | NCI-H226 lung 54.1% | NCI-H322M lung 51.9% | HOP-62 NSCLC 21.7% | NCI-H460 lung 21.6% | HOP-92 NSCLC 45.4% | COLO 205 colon 79.8% | DU-145 prostate 38.5% | K-562 leukemia 16.9% | MALME-3M melanoma 74.1% | MDA-MB-231 breast 73.5% | SF-268 CNS 23.2% | SF-295 CNS 19.5% | SF-539 CNS 23.2% | UACC-257 melanoma 25.2% | M14 melanoma 24%

Cc1ccc(-c2cc(-c3nnc(SCC(=O)c4ccccc4)o3)c3ccccc3n2)cc1
inactive: NCI-H23 lung 97.1% | NCI-H226 lung 94.5% | NCI-H322M lung 90.3% | HOP-62 NSCLC 108% | NCI-H460 lung 98.3% | HOP-92 NSCLC 96.6% | NCI-H522 lung 87.7% | A549/ATCC NSCLC 91.4% | 786-0 renal 92.8% | COLO 205 colon 111% | DU-145 prostate 95.2% | K-562 leukemia 93.2% | MALME-3M melanoma 107% | MDA-MB-231 breast 117% | SF-268 CNS 88.9% | SF-295 CNS 99.1% | SF-539 CNS 94.2% | UACC-257 melanoma 114% | M14 melanoma 97.2%

Cc1ccc2c(C3C(C#N)=C(N)Oc4cc5ccccc5cc43)cc(=O)oc2c1 (stereo not drawn)
active: NCI-H522 lung 7.76% | COLO 205 colon 2.72% | RXF 393 renal -11% | SF-295 CNS 9.32% | SF-539 CNS 2.31% | M14 melanoma 0.37%
inactive: NCI-H23 lung 41% | NCI-H226 lung 87.8% | NCI-H322M lung 42.7% | HOP-62 NSCLC 30.1% | NCI-H460 lung 12.5% | HOP-92 NSCLC 75.7% | A549/ATCC NSCLC 25.1% | 786-0 renal 26.2% | DU-145 prostate 16% | MALME-3M melanoma 66.4% | MDA-MB-231 breast 50.6% | SF-268 CNS 54.6% | UACC-257 melanoma 67.8%

C/C(=N/NC(=O)Cn1c2ccccc2c2ccncc21)c1cccs1
inactive: NCI-H23 lung 98.1% | NCI-H226 lung 89.3% | NCI-H322M lung 109% | HOP-62 NSCLC 100% | NCI-H460 lung 94.6% | HOP-92 NSCLC 92% | NCI-H522 lung 85.6% | A549/ATCC NSCLC 84.7% | 786-0 renal 100% | COLO 205 colon 105% | DU-145 prostate 108% | MALME-3M melanoma 100% | MDA-MB-231 breast 97.4% | RXF 393 renal 98.7% | SF-268 CNS 95.5% | SF-295 CNS 109% | SF-539 CNS 108% | UACC-257 melanoma 89.9% | M14 melanoma 104%

CCCCNC(=O)Oc1ccc(/C(=C(/CC)Cc2ccccc2)c2ccc(OCCCN(C)C)cc2)cc1
inactive: NCI-H23 lung 91.7% | NCI-H226 lung 92.9% | NCI-H322M lung 83.1% | HOP-62 NSCLC 96.1% | NCI-H460 lung 63.7% | HOP-92 NSCLC 43.8% | NCI-H522 lung 88.1% | A549/ATCC NSCLC 69.5% | 786-0 renal 71.2% | COLO 205 colon 20.5% | DU-145 prostate 89.2% | MALME-3M melanoma 93.4% | MDA-MB-231 breast 78.9% | RXF 393 renal 70.7% | SF-268 CNS 77.8% | SF-295 CNS 94.9% | SF-539 CNS 88.5% | UACC-257 melanoma 104%

COc1cc2ncnc(Oc3ccc(NC(=O)Nc4ccc(CN5CCOCC5)c(C(F)(F)F)c4)c4ccccc34)c2cc1OC
inactive: NCI-H23 lung 16.8% | NCI-H322M lung 19.3% | HOP-62 NSCLC 66.8% | NCI-H460 lung 25.4% | NCI-H522 lung 19.8% | A549/ATCC NSCLC 23.1% | 786-0 renal 37.1% | COLO 205 colon 13.4% | DU-145 prostate 32.6% | MDA-MB-231 breast 51.2% | RXF 393 renal 20.8% | SF-268 CNS 23.3% | SF-295 CNS 40.6% | SF-539 CNS 55.4% | UACC-257 melanoma 21.1%
active: NCI-H226 lung 1.53% | HOP-92 NSCLC -2.3% | MALME-3M melanoma -11.1%

CCc1c2cc(Cl)ccc2n2cc(Cc3ccccc3)[nH]c(=O)c12
inactive: NCI-H23 lung 94.3% | NCI-H226 lung 100% | NCI-H322M lung 83.7% | HOP-62 NSCLC 103% | NCI-H460 lung 90.9% | HOP-92 NSCLC 96% | NCI-H522 lung 104% | A549/ATCC NSCLC 106% | 786-0 renal 109% | COLO 205 colon 97.5% | DU-145 prostate 104% | MALME-3M melanoma 85.3% | MDA-MB-231 breast 97.4% | RXF 393 renal 116% | SF-268 CNS 95.4% | SF-295 CNS 98.1% | SF-539 CNS 103% | UACC-257 melanoma 104% | M14 melanoma 99.9%

COc1ccccc1S(=O)(=O)Nc1ccc2c3c(cc(-c4cnn(C5CC5)c4)nc13)C(=O)N2C
inactive: NCI-H23 lung 67.5% | NCI-H226 lung 79.7% | NCI-H322M lung 70.7% | HOP-62 NSCLC 50.7% | NCI-H460 lung 66.7% | HOP-92 NSCLC 40.7% | NCI-H522 lung 64.6% | A549/ATCC NSCLC 66.4% | 786-0 renal 68.2% | COLO 205 colon 39.2% | DU-145 prostate 85.1% | MALME-3M melanoma 63.9% | MDA-MB-231 breast 52.8% | RXF 393 renal 89.8% | SF-268 CNS 84.3% | SF-295 CNS 53.7% | SF-539 CNS 60.8% | UACC-257 melanoma 66.2% | M14 melanoma 61.1%

Nc1nc2ccc(CNc3ccc(C(=O)NC(CC(=O)O)C(=O)O)cc3)cc2c(=O)[nH]1 (stereo not drawn)
inactive: NCI-H23 lung 31.7% | NCI-H226 lung 57.4% | NCI-H322M lung 55.7% | HOP-62 NSCLC 26.5% | NCI-H460 lung 24.4% | HOP-92 NSCLC 64.1% | A549/ATCC NSCLC 11% | COLO 205 colon 85.4% | DU-145 prostate 44.9% | K-562 leukemia 12.2% | MALME-3M melanoma 71.7% | MDA-MB-231 breast 120% | SF-268 CNS 40.1% | SF-295 CNS 29.8% | SF-539 CNS 38.4% | UACC-257 melanoma 42.3% | M14 melanoma 32.8%
active: NCI-H522 lung -0.0288% | 786-0 renal 7.57%
